# HIF-2a block – blocks HIF-2a reporter activity. 786-0 RCC cells HIF-2a reporter, luciferase luminescence, overnight. inhibition, % at 18.8 µM. 360,000 compounds, 0.72% hits. AID 624352;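 active = inhibition of the luminescence signal of 40% or more relative to plate controls, in a single-dose primary screen at 18.75 µM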
# Peg3 promoter – reduces Peg3 promoter-driven luciferase expression in HeLa | HeLa PEG-Prom luciferase reporter, luminescence, overnight | inhibition, % at 20 µM | 360,000 compounds, 1.7% hits | AID 588405;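 active = inhibition of at least 50% at 20 µM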
# Shn3 inh set2 – inhibitors of Schnurri-3 3'UTR reporter in osteoblasts; Clone20 osteoblast Shn3 3'UTR firefly luciferase, 24 h; AID 588674; inhibition, % at 12.5 µM; 360,000 compounds, 0.52% hits;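 active = mean inhibition of at least 75% with every replicate also reaching 75%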;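 note: 0% = median of neutral control wells and 100% = pilot-screen positive control compound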
# KKLEB cytotox – reduces viability of KKLEB cystic fibrosis airway cells; 360,000 compounds, 0.36% hits; AID 602141; KKLEB CF airway cells viability, ATPlite luminescence, overnight; active compounds read low; cells stimulated with P. aeruginosa culture filtrate; activity change (cytotoxicity), % at 5 µM;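 active = corrected activity change at or below -50% at 5 µM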
# CF NFkB block – inhibitors of cystic fibrosis induced NF-kB; KKLEB NF-kB-GFP reporter, PAF-induced, GFP fluorescence overnight; inhibition, % at 5 µM; 360,000 compounds, 0.86% hits;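 active = at least 50% inhibition at 5 µM, scaled per plate between neutral and stimulator controls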;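 note: PAF is a Pseudomonas aeruginosa culture filtrate used as stimulus; plate controls were PAF-stimulated DMSO wells for no effect and unstimulated DMSO wells for full effect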
# * hit, by the source's call; . = no result shown. Rows were chosen to be rich in hits. Some 2.6% of all compounds tested hit in one or more screens of this group.
SMILES,HIF-2a block,Peg3 promoter,Shn3 inh set2,KKLEB cytotox,CF NFkB block
CCOC(=O)C(C#N)=CN1CCNc2ccccc21,-21.5,-9.9,3.7,2.7,12.5
Cc1cnc(C(=O)NC(Cc2ccccc2)c2ccccc2)cn1 (stereo not drawn),-5.6,-0.4,-4.3,-1.2,-14.2
CCc1ccc(S(=O)(=O)/N=C2\C=C(Nc3ccc(O)cc3)C(=O)c3ccccc32)cc1,68.6*,103.6*,94.8*,-88.2*,99.4*
COc1ccc(C(=O)CSc2nc3ccc([N+](=O)[O-])cc3[nH]2)cc1,7.9,21.4,-5.8,5.3,-18.6
O=C(N/N=C/c1ccc2cccnc2c1)c1ccco1,-122.7,-33.8,21.2,-10.1,-4.9
CCN1CCN(c2cc(C(C)(C)C)nc3c(-c4ccccc4)c(C)nn23)CC1,-7.9,51.1*,-10.0,-0.7,-6.7
O=C(CSc1nc2c(sc3ccccc32)c(=O)n1CCCN1CCCC1)NCc1ccccc1,-1.3,44.8,-10.3,-18.2,4.5
COc1cc(OC)c(NC2=CC(=O)C(=O)c3ccccc32)cc1Cl,9.1,3.8,41.6,-21.0,84.9*
Cc1nc(NC(=O)c2cccc(-c3cc4ccccc4oc3=O)c2)ccc1Br,-54.8,78.6*,-47.3,-5.5,7.4
COc1cc(/C=C2\CC/C(=C\c3cc(OC)c(O)c(OC)c3)C2=O)cc(OC)c1O,-30.1,104.5*,34.3,-44.4,62.4*
Oc1ccc(N=C/C=C/c2cccc(Br)c2)cc1-c1nc2ccccc2s1,-128.6,67.3*,-47.9,-1.1,-20.1
CC(CCc1ccccc1)NC(=O)c1ccc(C(=O)NC(C)CCc2ccccc2)cc1 (stereo not drawn),4.9,59.0*,52.7,0.7,37.3
O=C(CSc1ccccn1)Nc1nc2ccccc2s1,-178.2,-160.7,-14.3,4.8,-18.3
CCC1CCCCN1CCCNC(=O)c1cc2c(=O)[nH]c3ccccc3c2n1C (stereo not drawn),16.8,3.2,-12.4,5.1,-17.4
COc1cc([C@@H]2c3cc4c(cc3[C@@H](O[C@@H]3O[C@@H]5CO[C@@H](C)O[C@H]5[C@H](O)[C@H]3O)[C@H]3COC(=O)[C@H]23)OCO4)cc(OC)c1O,11.6,8.7,81.3,-2.5,4.9
Cn1c(=O)c2c(ncn2CCC(=O)N/N=C/c2cccnc2)n(C)c1=O,16.4,8.7,-1.6,7.2,8.1
CCN(CC(=O)NCc1cccs1)C(=O)/C=C/c1ccc(OC)c(OC)c1,4.9,7.9,-12.9,-11.7,15.4
Cc1c2ccccc2nc2c(F)c(NCCO)c(F)c(F)c12,-34.6,-108.0,-1.7,-7.2,-1.6
C[C@@H]1CCCCO[C@H](CN(C)Cc2ccccc2)[C@@H](C)CN([C@H](C)CO)C(=O)c2cc(NC(=O)c3ccccc3)ccc2O1,1.9,-5.4,89.9*,-1.1,-8.3
COc1ccc(CCNC2=C(Cl)C(=O)N(CCc3ccc(OC)c(OC)c3)C2=O)cc1OC,20.4,79.9*,80.0,-11.7,-1.6
C/C(=N\NC(=O)COc1ccccc1-c1ccccc1)c1cccnc1,7.5,29.1,-7.3,-5.6,-5.5
CC1CCC(CN2C(Nc3ccccc3)=NC[C@@H]2C)CC1 (stereo partly drawn),-0.8,-3.2,11.5,-11.8,9.2
CC(CCc1ccccc1)NC(=O)COC(=O)c1cc(NS(=O)(=O)c2ccc(Cl)c([N+](=O)[O-])c2)ccc1O (stereo not drawn),54.5*,56.6*,-36.3,3.2,2.1
CCOc1ccccc1C(=O)N(Cc1ccccc1)Cc1cc2cc3c(cc2[nH]c1=O)OCCO3,1.7,61.3*,-7.2,-61.8*,48.3
Cc1sc2nc(COC(=O)c3cccc(S(=O)(=O)N(C)c4ccccc4)c3)[nH]c(=O)c2c1C,-1.2,5.2,7.1,4.3,-16.3
SMILES,HIF-2a block,Peg3 promoter,Shn3 inh set2,KKLEB cytotox,CF NFkB block
CCOC(=O)c1cnc(SCC(=O)Nc2cc(OC)cc(OC)c2)nc1N,20.6,37.2,78.3,-15.2,12.1
Cc1ccc(NC(=O)NCC2CCN(Cc3cccc(Cl)c3)CC2)cc1Cl,4.5,83.1*,-4.5,-16.7,17.4
Nc1ccc2c(c1)C(=O)C(=O)c1ccccc1-2,93.3*,99.8*,96.8*,-96.4*,79.8*
Cc1cc(C(=O)NC2CCCc3c2cnn3-c2cccc(C)c2C)n(C)n1 (stereo not drawn),11.3,6.4,90.8*,-12.3,-17.3
COCCn1c(C)cc(C(=O)COC(=O)c2cc3c(s2)CCC3)c1C,-144.5,-219.9,-67.3,7.3,0.4
CN(C)CCCNc1nc2cc(-c3ccccc3)sc2c(=O)n1C,-69.5,-14.2,-2.3,-13.1,3.1
CSc1ncc(Cl)c(C(=O)Nc2ccccc2[N+](=O)[O-])n1,11.4,-8.7,-26.3,6.7,-14.7
CC(=O)Nc1ccc(NC(=O)CCCSc2nc3ccccc3s2)cc1,1.5,-11.3,-35.8,-0.7,-17.0
CC(=O)OCCCNc1cc(Sc2ccc(C)cc2)c2nonc2c1[N+](=O)[O-],12.1,29.6,95.1*,4.2,30.1
COc1cccc2sc(N(CCCN(C)C)C(=O)c3ccc(S(=O)(=O)N4CCc5ccccc5C4)cc3)nc12,13.3,85.3*,15.4,-15.9,26.5
O=C(Cc1ccccc1)NCCSC1CCCCC1,-48.2,-53.4,-15.0,-2.8,2.6
COc1cc(/C=C2\CCC/C(=C\c3ccc(O)c(OC)c3)C2=O)ccc1O,81.0*,105.0*,14.4,-15.7,-10.8
O=C(Nc1ccc(C(O)(C(F)(F)F)C(F)(F)F)cc1)c1ccc(Cl)c([N+](=O)[O-])c1,-51.2,57.7*,5.0,-0.6,0.3
COc1ccc(CCNc2ncnc3[nH]ncc23)cc1OC,1.4,21.1,66.5,-4.9,19.1
O=C(Nc1ccc2nc(-c3ccccc3)[nH]c2c1)c1ccco1,-226.2,-244.3,-145.2,7.5,-36.4
COc1cc(C2c3cc4c(cc3OC(NNC(N)=O)C2C)OCO4)cc(OC)c1OC (stereo not drawn),26.1,-18.6,-7.8,-28.6,50.6*
CC(NC(=O)/C(C#N)=C/c1ccc([N+](=O)[O-])o1)c1ccccc1 (stereo not drawn),78.2*,103.2*,94.3*,18.5,-52.3
O=C(c1nn2c(C(F)(F)F)cc(-c3cccs3)nc2c1Br)N1CCCc2ccccc21,1.2,48.5,19.5,-19.3,35.1
CN(C)S(=O)(=O)c1ccc(N2CCCC2)c(C(=O)N2CCN(S(=O)(=O)c3ccccc3F)CC2)c1,11.4,10.6,13.5,13.4,7.8
O=C(c1cc(S(=O)(=O)N2CCOCC2)ccc1Cl)N1CCCCC1CO (stereo not drawn),1.7,7.3,17.5,5.7,-10.7
COc1ccc(CN2CCC(CO)(Cc3ccccc3C(F)(F)F)CC2)c(F)c1,0.6,8.8,0.9,-11.7,7.7
COc1ccc(/C=N/NC(=O)c2cc(Br)ccc2O)cc1Cn1cc(Cl)cn1,6.4,1.1,-5.8,3.2,-2.6
COc1cc(/C=C2\COC/C(=C\c3cc(OC)c(OC)c(OC)c3)C2=O)cc(OC)c1OC,92.7*,105.2*,96.1*,-67.2*,93.3*

# Assay outcomes (PubChem)
